Source: PubChem BioAssay (NCI)
This is part of a sample that, as a whole, favours compounds with a hit. Of some 83,000 tested, about 20% had one in any assay.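 Step 1: grow cells in 96-well plates. Step 2: add test compound at a single concentration. Step 3: incubate 48 h. Step 4: record percent growth.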 Calls of active or inactive are those of the source. The calls were made as follows: active = growth percent below 10; inactive = the rest.

These compounds were tested on MDA-MB-468 breast (assay: NCI-60 one-dose screen, 48 h (100 = growth as untreated, 0 = no growth, -100 = all killed)). Conditions: 10 µM unless noted.

Question: For `O=S(=O)(Nc1ccc(I)cc1F)c1ccc(-c2cnc(C3CC3)o2)cc1`, which growth is on record?
Answer: -9.07% (active)

Question: With `COc1ccc(OC)c([N+](=O)[O-])c1C=O` as the compound, how does the growth read?
Answer: 81.9% (inactive)

Question: How did the growth turn out when `CN(C)c1ccc2nc3ccc(=[N+](C)C)cc-3oc2c1` was run?
Answer: -15.4% (active)

Question: `CN1CCN(CCNC(=O)c2cccc(CN3c4cccc5c4C(=Cc4cccnc43)N(C)C5=O)c2)CC1` was tested. Which growth did it give?
Answer: 24.4% (inactive)

Question: `O=C(/C=C/c1ccccc1)c1ccccc1O` was tested. Which growth did it give?
Answer: 64.4% (inactive)

Question: Which growth does the source give for `COc1cc(O)c2c(=O)c3c(CC=C(C)C)cc(OC)c(O)c3oc2c1` here?
Answer: 64.6% (inactive)

Question: Which growth does the source give for `O=C1/C(=C/c2ccc(OCCCOc3ccc(Cl)cc3)cc2)N=C2SCCCN12` here?
Answer: 61.2% (inactive)

Question: How did the growth turn out when `CCc1cc2c(cc1Cl)nc1c(=O)[nH]c(=O)nc-1n2CCOCC(C)(C)C` was run?
Answer: 44.3% (inactive)

Question: `O=C(CNC(=O)c1cccc2ccccc12)Nc1ccccc1Oc1ccccc1` was tested. Which growth did it give?
Answer: 19.7% (inactive)

Question: Which growth does the source give for `O/N=C1\c2ccccc2-c2ccc(Br)cc21` here?
Answer: 108% (inactive)

Question: Which growth does the source give for `COCCn1cc(-c2csc(-c3c[nH]c4ccc(F)cc34)n2)c2cccnc21` here?
Answer: -6.83% (active)

Question: How did the growth turn out when `Cc1ccc(OCCOCCOCCOCCOc2ccc(C)n(O)c2=S)c(=S)n1O` was run?
Answer: -13.8% (active)

Question: Which growth does the source give for `Cc1cc(-c2nnc(/C=C/c3ccc4c(c3)OCO4)o2)n[nH]1` here?
Answer: 54% (inactive)

Question: With `C[C@@H]1N=C(c2ccc3ccccc3c2)Nc2nc3ccccn3c2C1=O` as the compound, how does the growth read?
Answer: 50.5% (inactive)

Question: How did the growth turn out when `O=C(/C=C\c1ccc(OCCCCCC[P+](c2ccccc2)(c2ccccc2)c2ccccc2)cc1)c1ccc2c(c1)OCCO2` was run?
Answer: -38.6% (active)

Question: Which growth does the source give for `COc1cc(-c2cc(-c3cccs3)c(C#N)c(N3CCOCC3)n2)cc(OC)c1OC` here?
Answer: 55% (inactive)

Question: Which growth does the source give for `CC(=O)c1c(C)nc(SCC(=O)Nc2cccc(O)c2)n1-c1ccc(Cl)cc1` here?
Answer: 79.7% (inactive)

Question: For `O=C(O)c1cn(C2CC2)c2cc(N3CCN(C(=O)N/N=C/c4ccccc4)CC3)c(F)cc2c1=O`, which growth is on record?
Answer: 83.7% (inactive)

Question: For `COc1ccc(-c2nnc(SCC(=O)N3CCN(c4cc5c(cc4F)c(=O)c(C(=O)O)cn5C4CC4)CC3)o2)cc1OC`, which growth is on record?
Answer: 96.4% (inactive)

Question: For `O=C1OCC2=C1C(c1cccc(F)c1)c1cc3c(cc1N2CCO)OCCO3` (stereo not given), which growth is on record?
Answer: -8.31% (active)

Question: For `COC(=O)C1OC1c1cc([N+](=O)[O-])ccc1OC` (stereo not given), which growth is on record?
Answer: 76.2% (inactive)

Question: For `C=C1CCC2C3(C)COC(c4ccccc4)OC3CCC2(C)C1/C=C/C1=CCOC1=O` (stereo not given), which growth is on record?
Answer: 29.5% (inactive)

Question: Which growth does the source give for `CCN1C(=O)N(CC)C2C1NN=c1s/c(=C\c3ccc(F)cc3)c(=O)n12` (stereo not given) here?
Answer: 11.9% (inactive)

Question: `Cc1ccccc1-c1cc(Cc2ccc(F)cc2)c(=O)[nH]n1` was tested. Which growth did it give?
Answer: 109% (inactive)

Question: `C=CCCCCOc1cccc(/C=C2\N=C3SCCCN3C2=O)c1` was tested. Which growth did it give?
Answer: 89% (inactive)

Question: For `CCCCOc1ccc(/C(C)=N/Nc2cc(C)nc3ccc(Br)cc23)cc1`, which growth is on record?
Answer: 113% (inactive)

Question: Which growth does the source give for `CN1CCOCCOCCOc2ccccc2NC(=O)c2nc(cnc2N)-c2ccc(cc2)S1(=O)=O` here?
Answer: 41.4% (inactive)

Question: Which growth does the source give for `CCC1NC(=O)c2cc(S(N)(=O)=O)c(Cl)cc2N1` (stereo not given) here?
Answer: 107% (inactive)

Question: With `CS(=O)(=O)c1ccc(-n2cc(/C=N/O)c(-c3ccccc3)n2)cc1` as the compound, how does the growth read?
Answer: 35% (inactive)

Question: For `Cc1nc2sc(C(=O)Nc3ccccc3)c(N)c2cc1C(=O)c1ccc(C(F)(F)F)cc1`, which growth is on record?
Answer: 107% (inactive)

Question: `OCCCc1n(Cc2ccc3ccccc3c2)c2ccccc2[n+]1Cc1ccc2ccccc2c1` was tested. Which growth did it give?
Answer: -27.7% (active)

Question: How did the growth turn out when `C=C1C(=O)O[C@H]2[C@H]1CC/C(COC(=O)NCCCCNC(=O)OC/C1=C/CC[C@@]3(C)O[C@H]3[C@H]3OC(=O)C(=C)[C@@H]3CC1)=C\CC[C@@]1(C)O[C@@H]21` was run?
Answer: -14.8% (active)

Question: For `CCOC(=O)c1c2c(c(C)n1Cc1ccc(OC)cc1)-c1nc(N)ncc1CC2`, which growth is on record?
Answer: 107% (inactive)

Question: With `Cn1cc(-c2csc(-c3cn(CCCN4CCCCC4)c4ccc(Br)cc34)n2)c2cccnc21` as the compound, how does the growth read?
Answer: 15.2% (inactive)

Question: Which growth does the source give for `CCN(CC)c1ccc(CNc2ccnc3ccccc23)cc1` here?
Answer: 1.4% (active)

Question: For `Cc1nc(Sc2nc3ccc([N+](=O)[O-])cc3s2)sc1C`, which growth is on record?
Answer: 6.67% (active)

Question: `COc1ccc([C@@H]2C(=O)N(c3cc(OC)c(OC)c(OC)c3)[C@H]2c2ccc(OC)c(O)c2)cc1` was tested. Which growth did it give?
Answer: -4.45% (active)

Question: For `CCOC(=O)C(=O)CC(=O)c1ccccc1`, which growth is on record?
Answer: 96.9% (inactive)

Question: For `O=S(=O)(Nc1ccc2ccccc2c1)c1ccc(-c2cnc(C3CC3)o2)cc1`, which growth is on record?
Answer: 6.05% (active)

Question: With `Clc1ccc(C2CC(c3cccc(Nc4ccncc4)c3)=NN2c2ccc(Cl)cc2)cc1` (stereo not given) as the compound, how does the growth read?
Answer: -35.3% (active)
